Experimental data: PubChem BioAssay (NCATS)
Values without a mark were called inactive. Results filed as inconclusive are left out. Activity calls are given as the source filed them. Unless noted, calls come from the whole dose curve; as a rule, active = well fitted curve in either direction with a large enough effect (not every such curve was filed as active); inconclusive = small, poorly fitted or top-dose-only effect, or another doubt; inactive = flat fitted curve, though single readings scatter.

Legend:
[1] = molecular target: Lysosomal acid glucosylceramidase (Homo sapiens) (UniProt P04062); experiment: Glucocerebrosidase-p2 (AID 348; in the data active = potency below about 10 µM; note: potency is the fitted concentration of half-maximal effect); conditions: purified GBA, blue fluorogenic substrate, 40 min
Lysosomal acid glucosylceramidase (Homo sapiens), sequence (P04062 whole entry, looked up): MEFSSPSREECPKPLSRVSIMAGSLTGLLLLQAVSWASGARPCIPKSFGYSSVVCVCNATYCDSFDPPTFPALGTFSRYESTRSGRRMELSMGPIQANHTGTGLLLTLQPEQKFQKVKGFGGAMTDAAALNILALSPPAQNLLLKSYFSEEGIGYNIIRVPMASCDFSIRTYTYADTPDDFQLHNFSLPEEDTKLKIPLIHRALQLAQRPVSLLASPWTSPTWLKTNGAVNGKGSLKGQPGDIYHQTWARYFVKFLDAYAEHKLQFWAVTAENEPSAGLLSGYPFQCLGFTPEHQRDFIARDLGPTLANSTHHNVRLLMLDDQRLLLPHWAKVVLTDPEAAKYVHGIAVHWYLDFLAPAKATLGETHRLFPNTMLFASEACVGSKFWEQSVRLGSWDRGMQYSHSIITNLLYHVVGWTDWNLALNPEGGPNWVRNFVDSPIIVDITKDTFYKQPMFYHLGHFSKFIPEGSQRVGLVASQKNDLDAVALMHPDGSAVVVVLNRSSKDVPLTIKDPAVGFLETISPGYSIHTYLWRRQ
How it was run: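 Normal human glucocerebrosidase (0.2 nM) with blue fluorogenic substrate (80 uM final) in citrate/phosphate pH 5.9 with 10mM sodium taurocholate, 0.01% tween-20; 40 min RT, NaOH/glycine stop; fluorescence Ex 365/Em 440; AC50 from a titration from 0.6 nM upwards.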

[2] = AP1 Signaling Pathway (AID 357); conditions: ME-180 AP-1-bla reporter, EGF-induced, beta-lactamase ratio, 5 h; at 7.69 µM (top of the series) unless noted;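 note: ME-180 reporter cells stimulated with EGF at its EC50 level; % is set by controls: 0 for no effect and ±100 for the full control effect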
How it was run: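 Cells are seeded overnight, exposed to compound titrations and an EC50 level of EGF for 5 hours at 37 °C, then loaded with CCF4 dye for 2.5 hours. Beta-lactamase activity under the AP-1 element is read as a blue/green ratio.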

[3] = molecular target: Cytochrome P450 1A2 (Homo sapiens) (UniProt P05177); experiment: p450-cyp1a2 (AID 410; calls by dose curve; note: potency is the fitted concentration of half-maximal effect;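 for activity change, negative = inhibition: -100% = full effect of reference inhibitor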); conditions: recombinant CYP1A2, luciferin-ME demethylation, luminescence; series mostly up to 11.4 µM
Cytochrome P450 1A2 (Homo sapiens), sequence (P05177 whole entry, looked up): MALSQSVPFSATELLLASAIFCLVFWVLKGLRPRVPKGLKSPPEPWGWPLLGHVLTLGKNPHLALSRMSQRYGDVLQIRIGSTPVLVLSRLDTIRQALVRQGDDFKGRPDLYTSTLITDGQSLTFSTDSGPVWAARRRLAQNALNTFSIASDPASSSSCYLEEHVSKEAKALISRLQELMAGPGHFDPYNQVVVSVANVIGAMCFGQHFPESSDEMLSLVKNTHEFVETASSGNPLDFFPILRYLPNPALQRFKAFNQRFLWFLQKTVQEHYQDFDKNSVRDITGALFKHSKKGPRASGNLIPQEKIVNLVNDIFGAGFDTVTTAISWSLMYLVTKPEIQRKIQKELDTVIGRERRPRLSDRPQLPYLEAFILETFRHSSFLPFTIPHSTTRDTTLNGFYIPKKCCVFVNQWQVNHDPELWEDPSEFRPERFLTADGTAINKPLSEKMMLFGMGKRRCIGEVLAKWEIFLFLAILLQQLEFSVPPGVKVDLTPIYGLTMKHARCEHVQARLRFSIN
How it was run: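 Luminescent demethylation readout: Luciferin-ME (100uM, equal to Km) turned over by 20nM CYP1A2 for 60 min at room temperature after NADPH regeneration addition, following 10 min compound preincubation. Normalization used 57 uM furafylline as full inhibition.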

[4] = NFAT Signaling Pathway (AID 444); conditions: Jurkat NFAT-bla M1, carbachol, beta-lactamase ratio, 5 h; at 7.69 µM (top of the series) unless noted;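 note: carbachol stimulus at about its EC50 of 1 µM final; % is set by controls: 0 for no effect and ±100 for the full control effect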
How it was run: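 Jurkat cells carrying an NFAT-driven β-lactamase reporter and co-transfected muscarinic M1 receptor were treated with compound plus carbachol (1 uM final, an EC50 level) for 5 h at 37 °C. CCF4 loading followed for 1 h at RT; 460/530 nm ratio gave %activity.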

[5] = Stat Signaling Pathway (AID 446); conditions: ME-180 (cervical carcinoma) SIE beta-lactamase reporter, IL-6 stimulated, 5 h; at 7.69 µM (top of the series) unless noted;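 note: ME-180 cervical cancer cells given 40 pM IL-6 alongside compound; SIE-controlled beta-lactamase reporter measured as 460/530 nm FRET emission ratio; % is set by controls: 0 for no effect and ±100 for the full control effect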
How it was run: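 Normalization used AC90 stimulation (300 pM IL-6) and AC90 inhibition (125 nM pan-JAK inhibitor at 40 pM IL-6). The underlying signal is SIE-driven beta-lactamase in ME-180 cells after 5 h IL-6 exposure with compound.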

[6] = molecular target: Glucocorticoid receptor (Homo sapiens) (UniProt P04150); experiment: GR-GFP Redistribution (AID 450;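 active = compounds whose dose series gives a full or clear partial fitted curve of increased nuclear translocation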; note: potency is the fitted concentration of half-maximal effect); conditions: U2OS GR-GFP nuclear translocation, laser cytometry, 2 h
Glucocorticoid receptor (Homo sapiens), sequence (P04150 whole entry, looked up, the tested form may be a part): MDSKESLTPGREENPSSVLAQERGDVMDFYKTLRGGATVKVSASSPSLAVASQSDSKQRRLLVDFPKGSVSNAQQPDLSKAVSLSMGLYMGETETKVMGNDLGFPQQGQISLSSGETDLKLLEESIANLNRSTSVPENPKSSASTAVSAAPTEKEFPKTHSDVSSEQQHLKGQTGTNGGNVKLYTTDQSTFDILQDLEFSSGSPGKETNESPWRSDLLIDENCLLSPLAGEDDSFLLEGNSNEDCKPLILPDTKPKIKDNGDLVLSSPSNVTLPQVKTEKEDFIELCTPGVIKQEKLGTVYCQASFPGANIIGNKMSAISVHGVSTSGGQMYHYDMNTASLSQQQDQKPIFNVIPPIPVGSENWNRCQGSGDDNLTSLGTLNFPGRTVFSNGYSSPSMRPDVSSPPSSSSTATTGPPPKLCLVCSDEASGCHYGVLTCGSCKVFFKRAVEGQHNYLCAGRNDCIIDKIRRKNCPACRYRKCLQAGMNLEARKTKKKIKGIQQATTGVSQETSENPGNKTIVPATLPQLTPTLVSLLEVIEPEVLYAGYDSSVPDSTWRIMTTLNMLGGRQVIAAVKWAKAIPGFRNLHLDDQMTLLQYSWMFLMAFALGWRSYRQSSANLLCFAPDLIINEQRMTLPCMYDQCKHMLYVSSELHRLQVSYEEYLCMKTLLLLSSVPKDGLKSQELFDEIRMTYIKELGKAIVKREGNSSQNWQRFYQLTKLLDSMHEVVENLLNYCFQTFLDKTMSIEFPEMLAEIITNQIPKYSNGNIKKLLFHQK

[7] = molecular target: Glucocorticoid receptor (Homo sapiens) (UniProt P04150); experiment: GR-EFC Redistribution (AID 451; calls by dose curve; note: potency is the fitted concentration of half-maximal effect); conditions: CHO-K1 GR-EFC translocation, beta-gal luminescence, 2 h
How it was run: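 CHO-K1 cells stably expressing nuclear-localized β-gal enzyme acceptor and GR fused C-terminally to the enzyme donor fragment; ligand-driven nuclear translocation restores β-gal by complementation. Compounds titrated up to 46 uM final, 2 h at 37 °C; luminescence read.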

[8] = molecular target: Mitogen-activated protein kinase 10 (Mus musculus) (UniProt Q61831); experiment: JNK3 AlphaScreen Assay (AID 530); conditions: JNK3 lysate, c-Jun phosphorylation; series mostly up to 11.4 µM;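 note: kinase came from lysate of stimulated human HepG2 cells; signal reports phosphorylation of biotinylated GST-cJun 1-79 at Ser73 with 10 µM ATP; % is set by controls: 0 for no effect and ±100 for the full control effect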
How it was run: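 Phosphorylation of biotinylated GST-cJun(1-79) at Ser73 is measured by AlphaScreen proximity luminescence. Enzyme is JNK3 in HepG2 lysates activated with interleukin-1beta and tumor necrosis factor alpha; ATP is 10 uM final.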

[9] = molecular target: 3',5'-cyclic-AMP phosphodiesterase 4B (Homo sapiens) (UniProt Q07343); experiment: qHTS Assay for Inhibitors of PDE-IV (AID 607; active = well fitted activation curve with a large enough effect in the main read-out, with a control signal flat, not every such curve was filed as active; note: % of control where 0% means no effect); conditions: HEK293 ACTOne CNG channel cells, membrane potential fluorescence; series mostly up to 22.9 µM
3',5'-cyclic-AMP phosphodiesterase 4B (Homo sapiens), sequence (Q07343 whole entry, looked up): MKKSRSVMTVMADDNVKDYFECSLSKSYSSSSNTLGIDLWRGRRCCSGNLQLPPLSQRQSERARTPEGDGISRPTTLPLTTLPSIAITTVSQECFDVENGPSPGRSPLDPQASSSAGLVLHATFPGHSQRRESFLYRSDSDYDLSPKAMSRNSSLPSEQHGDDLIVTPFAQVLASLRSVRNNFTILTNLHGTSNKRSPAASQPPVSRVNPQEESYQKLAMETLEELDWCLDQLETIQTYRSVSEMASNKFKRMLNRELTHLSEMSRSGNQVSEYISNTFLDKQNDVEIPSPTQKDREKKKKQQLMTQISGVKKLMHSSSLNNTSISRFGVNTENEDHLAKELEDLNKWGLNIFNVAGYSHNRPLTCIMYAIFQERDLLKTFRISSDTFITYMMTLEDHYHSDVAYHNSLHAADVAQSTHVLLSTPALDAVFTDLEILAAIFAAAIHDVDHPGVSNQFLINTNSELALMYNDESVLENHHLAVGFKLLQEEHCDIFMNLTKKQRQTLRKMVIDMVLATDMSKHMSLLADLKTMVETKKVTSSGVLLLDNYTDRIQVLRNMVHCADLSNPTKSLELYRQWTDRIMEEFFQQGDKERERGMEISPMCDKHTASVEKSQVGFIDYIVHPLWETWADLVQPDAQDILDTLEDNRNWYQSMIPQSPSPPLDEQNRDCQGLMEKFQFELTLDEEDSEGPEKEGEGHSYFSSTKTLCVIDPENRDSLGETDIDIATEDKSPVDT
How it was run: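 HEK293 ACTOne cells with CNG channel (1000/well), endogenous PDE4; membrane potential dye, compounds up to 22.9 uM final. Fluorescence Ex 535/Em 590; RO 20-1724 (100 uM final) as reference.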

[10] = molecular target: Cytochrome P450 2C9 (Homo sapiens) (UniProt P11712); experiment: qHTS Assay for Inhibitors and Substrates of Cytochrome P450 2C9 (AID 883; active = well fitted curve in the direction sought with a large enough effect; an effect the other way counts as inactive or inconclusive; note: nearly all actives have a fitted effect of over 60% in size; note: potency is the fitted concentration of half-maximal effect); conditions: recombinant CYP2C9, luciferin-H luminescence, 60 min; series mostly up to 11.4 µM
Cytochrome P450 2C9 (Homo sapiens), sequence (P11712 whole entry, looked up): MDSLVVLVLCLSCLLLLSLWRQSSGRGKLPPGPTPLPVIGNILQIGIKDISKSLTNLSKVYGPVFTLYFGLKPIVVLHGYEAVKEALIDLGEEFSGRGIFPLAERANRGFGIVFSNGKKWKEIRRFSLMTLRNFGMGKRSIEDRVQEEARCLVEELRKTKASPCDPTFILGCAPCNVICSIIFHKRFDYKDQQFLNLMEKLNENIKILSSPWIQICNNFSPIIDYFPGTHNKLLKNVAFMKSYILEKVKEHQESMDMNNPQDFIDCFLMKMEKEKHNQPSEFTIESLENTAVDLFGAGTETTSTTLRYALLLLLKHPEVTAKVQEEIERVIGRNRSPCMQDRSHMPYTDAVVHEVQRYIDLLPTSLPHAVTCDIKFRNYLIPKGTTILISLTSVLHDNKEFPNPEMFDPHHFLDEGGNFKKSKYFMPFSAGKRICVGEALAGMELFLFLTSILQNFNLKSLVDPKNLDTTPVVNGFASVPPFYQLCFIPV
How it was run: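 Human CYP2C9 (10nM) hydroxylated Luciferin-H (100uM, at its KM) to luciferin in 25mM KPO4. Compound was preincubated 10 min at 37C, then NADPH regeneration started a 60 min reaction at 37C. Luminescence was read after detection reagent, normalized to 57uM sulphaphenazole.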

[11] = molecular target: Cytochrome P450 3A4 (Homo sapiens) (UniProt P08684); experiment: qHTS Assay for Activators of Cytochrome P450 3A4 (AID 885; active = well fitted curve in the direction sought with a large enough effect; an effect the other way counts as inactive or inconclusive; note: nearly all actives have a fitted effect of over 65% in size); conditions: recombinant CYP3A4, Luciferin-PPXE luminescence, 60 min; series mostly up to 11.4 µM
Cytochrome P450 3A4 (Homo sapiens), sequence (P08684 whole entry, looked up): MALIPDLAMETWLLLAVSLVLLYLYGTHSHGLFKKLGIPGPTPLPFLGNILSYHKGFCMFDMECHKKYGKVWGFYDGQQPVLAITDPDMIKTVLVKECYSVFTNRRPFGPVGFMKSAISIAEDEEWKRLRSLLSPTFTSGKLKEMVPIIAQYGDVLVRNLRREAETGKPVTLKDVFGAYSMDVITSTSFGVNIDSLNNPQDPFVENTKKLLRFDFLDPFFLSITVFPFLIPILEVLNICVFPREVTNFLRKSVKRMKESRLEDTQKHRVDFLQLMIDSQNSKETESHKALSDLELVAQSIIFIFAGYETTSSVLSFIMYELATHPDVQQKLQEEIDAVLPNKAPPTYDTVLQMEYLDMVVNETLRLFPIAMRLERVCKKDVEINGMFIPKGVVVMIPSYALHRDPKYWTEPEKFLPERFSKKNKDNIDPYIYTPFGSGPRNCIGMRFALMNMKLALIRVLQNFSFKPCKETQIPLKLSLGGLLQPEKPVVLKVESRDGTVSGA
How it was run: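 Human CYP3A4 dealkylates Luciferin-PPXE to luciferin, which luciferase detection converts to light. Substrate was at its KM (25uM), buffer 200mM KPO4, reaction 60 min at RT.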

[12] = molecular target: Cytochrome P450 2D6 (Homo sapiens) (UniProt P10635); experiment: qHTS Assay for Inhibitors and Substrates of Cytochrome P450 2D6 (AID 891; active = well fitted curve in the direction sought with a large enough effect; an effect the other way counts as inactive or inconclusive; note: nearly all actives have a fitted effect of over 60% in size; note: potency is the fitted concentration of half-maximal effect); conditions: recombinant CYP2D6, luciferin-ME EGE luminescence; series mostly up to 11.4 µM
Cytochrome P450 2D6 (Homo sapiens), sequence (P10635 whole entry, looked up): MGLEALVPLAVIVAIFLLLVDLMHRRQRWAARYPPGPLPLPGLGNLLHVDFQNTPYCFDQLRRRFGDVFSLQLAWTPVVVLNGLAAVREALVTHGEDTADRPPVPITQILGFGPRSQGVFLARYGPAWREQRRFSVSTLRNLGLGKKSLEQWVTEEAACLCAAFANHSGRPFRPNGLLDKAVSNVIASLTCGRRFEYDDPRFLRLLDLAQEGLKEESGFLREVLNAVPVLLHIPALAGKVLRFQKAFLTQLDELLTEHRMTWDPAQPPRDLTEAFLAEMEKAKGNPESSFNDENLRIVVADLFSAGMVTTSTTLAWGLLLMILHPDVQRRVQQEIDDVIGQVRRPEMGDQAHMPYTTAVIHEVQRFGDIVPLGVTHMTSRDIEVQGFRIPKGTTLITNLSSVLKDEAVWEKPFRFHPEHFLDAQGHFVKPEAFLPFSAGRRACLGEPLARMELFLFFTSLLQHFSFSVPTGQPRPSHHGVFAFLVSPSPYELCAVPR
How it was run: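 Luminescent read-out of luciferin formed by 5 nM human CYP2D6 demethylating 30 uM Luciferin-ME EGE (Km level) over 60 min at room temperature after NADPH regeneration addition. Data normalized to full inhibition by 1.43 uM quinidine.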

[13] = molecular target: Cytochrome P450 3A4 (Homo sapiens) (UniProt P08684); experiment: qHTS Assay for Inhibitors and Substrates of Cytochrome P450 3A4 (AID 884; active = well fitted curve in the direction sought with a large enough effect; an effect the other way counts as inactive or inconclusive; note: nearly all actives have a fitted effect of over 50% in size; note: potency is the fitted concentration of half-maximal effect); conditions: recombinant CYP3A4, Luciferin-PPXE luminescence; series mostly up to 57.1 µM
How it was run: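 Luminescent readout of luciferin produced by CYP3A4 (20 nM) dealkylation of Luciferin-PPXE, 25 uM (its KM). NADPH-driven reaction ran 60 min at RT after 10 min compound preincubation; data scaled to 57 uM ketoconazole as 100% inhibition.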

[14] = molecular target: Cytochrome P450 2C19 (Homo sapiens) (UniProt P33261); experiment: qHTS Assay for Inhibitors and Substrates of Cytochrome P450 2C19 (AID 899; active = well fitted curve in the direction sought with a large enough effect; an effect the other way counts as inactive or inconclusive; note: nearly all actives have a fitted effect of over 60% in size; note: potency is the fitted concentration of half-maximal effect); conditions: recombinant CYP2C19, luciferin-H EGE luminescence; series mostly up to 11.4 µM
Cytochrome P450 2C19 (Homo sapiens), sequence (P33261 whole entry, looked up): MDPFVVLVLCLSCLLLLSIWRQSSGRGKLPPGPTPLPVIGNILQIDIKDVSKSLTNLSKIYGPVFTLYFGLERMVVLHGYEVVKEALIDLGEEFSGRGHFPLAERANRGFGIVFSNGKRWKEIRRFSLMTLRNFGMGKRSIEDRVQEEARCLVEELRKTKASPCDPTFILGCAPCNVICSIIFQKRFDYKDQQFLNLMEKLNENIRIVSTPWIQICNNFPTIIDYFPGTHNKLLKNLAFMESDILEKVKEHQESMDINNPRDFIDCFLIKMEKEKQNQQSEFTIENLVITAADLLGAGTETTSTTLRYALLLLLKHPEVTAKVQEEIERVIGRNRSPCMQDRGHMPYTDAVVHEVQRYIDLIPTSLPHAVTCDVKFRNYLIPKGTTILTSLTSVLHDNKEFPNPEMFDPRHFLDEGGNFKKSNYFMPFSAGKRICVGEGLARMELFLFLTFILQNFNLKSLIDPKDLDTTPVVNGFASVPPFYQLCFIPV
How it was run: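 Human CYP2C19 (5nM) with Luciferin-H EGE at 10uM (its KM) in 50mM KPO4 was preincubated with compound for 10 min at 37C. NADPH regeneration started a 60 min 37C reaction. Luciferin was read by luminescence, normalized to 57uM ketoconazole.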

Structure (SMILES) | Potency [1] [µM] | activity change, negative = inhibition [2] [%] | Potency [3] | activity change, negative = inhibition [4] [%] | activity, negative = inhibition [5] [%] | Potency [6] [µM] | Potency [7] [µM] | Potency [8] | Potency [9] | Potency [10] | Potency [11] | Potency [12] | activity change, negative = inhibition [3] | Potency [13] | Potency [14] | activity change, negative = inhibition [13]
Clc1ccc(CSCCc2ccncc2)cc1Cl | > 11.4 | -26.7 | 0.316 µM (active) | 2.37 | 5.37 | > 46 | > 9.22 | inactive | inactive | 0.0794 µM (active) | inactive | 0.316 µM (active) |  |  |  | 
O=C(O)c1c(Cl)c(Cl)c(Cl)c(Cl)c1C(=O)Nc1ccc2cn[nH]c2c1 | > 11.4 | 1.63 | 0.2 µM (active) | 4.49 | 20.7 | > 46 | > 9.22 | inactive | inactive | 0.0794 µM (active) | inactive |  |  |  |  | 
O=C1c2ccccc2N[C@H](c2cc(Cl)cc(Cl)c2O)N1CCc1ccccn1 | > 11.4 | -16.9 |  | 5.29 | -24.9 | > 46 | > 9.22 | inactive | inactive | 3.16 µM (active) | inactive |  | 5.8% [at 2.29 µM] | 0.794 µM (active) | 3.98 µM (active) | 
O=c1[nH]c(SCc2c(Cl)c(Cl)c(Cl)c(Cl)c2Cl)nc(=S)[nH]1 | > 11.4 | 6.9 | 1 µM (active) | 13.5 | -6.17 | > 46 | > 9.22 | inactive | inactive | 1.26 µM (active) | inactive |  |  | 3.16 µM (active) |  | 
NCCSC[C@H](N)C(=O)O | > 11.4 | -5.07 | inactive | 6.39 | 6.75 | > 46 | > 9.22 | inactive | inactive | inactive |  |  |  |  |  | 
Cc1c(Cl)cccc1NC(=O)C[C@H]1Sc2ccccc2NC1=O | > 11.4 | -17.8 |  | 7.2 | 6.79 | > 46 | > 9.22 | inactive | inactive | inactive | inactive |  | -23.2% [at 2.29 µM] |  |  | 
COc1c(NC(C)=O)c2ccccc2c2ccccc12 | > 11.4 | -1.26 | 0.398 µM (active) | -6.36 | 1.8 | > 46 | > 9.22 | inactive | inactive | inactive |  |  |  |  |  | 
Nc1ncnc2nc[nH]c12.Nc1ncnc2nc[nH]c12.[Cl][Pt]([Cl])([Cl])[Cl] | > 11.4 | -1.02 |  | 4.22 | -3.14 | > 46 | > 9.22 | inactive | inactive | inactive |  | inactive | 13.2% [at 2.29 µM] |  | inactive | 
C[C@](O)(c1ccccc1)c1nccc2ccccc12 | > 11.4 | -0.483 | inactive | 3.41 | -8.29 | > 46 | > 9.22 | inactive | inactive |  |  |  |  |  |  | 49.6% [at 11.4 µM]
CC1=CC(C)(C)Nc2ccc(CSc3ccccc3)cc21 | > 11.4 | 3.94 | 0.501 µM (active) | -4.82 | -11.8 | > 46 | > 9.22 | inactive | inactive | 0.199 µM (active) | inactive | 0.631 µM (active) |  | 3.98 µM (active) |  | 
CC(C)[C@@H]1OC(=O)C=CC=CC=CC=CC=CC[C@@H](O)[C@H](C)[C@@H](O)C[C@H](O)C[C@H](O)C[C@H](O)C[C@H](O)C[C@H](O)C[C@H](O)C=C[C@@H]1C | > 11.4 | 1.06 |  | 9.95 | 8 | > 46 | > 9.22 | inactive | inactive | inactive |  |  | -2.1% [at 2.29 µM] |  | inactive | 
NNC(=O)CCc1ccc2ccc3ccccc3c2c1 | > 11.4 | -3.44 | 0.0316 µM (active) | 13.8 | -11 | > 46 | > 9.22 | inactive | inactive | 1.58 µM (active) | inactive | 1.58 µM (active) |  | 0.398 µM (active) | 0.251 µM (active) | 
